# Test results taken from PubChem BioAssay (NCI).
# The panel holds about 79,000 compounds, 15% with a hit somewhere; the sample as a whole holds those more often. Calls of active or inactive are those of the source. Rule as the data show it: active = growth inhibition above about 70%; inactive = the rest.
# Experiment: NCI Yeast Anticancer Drug Screen. Data for the rad50 strain (AID 155);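 also: 0% = growth of vehicle-only cultures of the same strain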
# Settings: S. cerevisiae rad50 strain growth inhibition; at 50.0 µM; hits give high values
# Summary of the method: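 Vehicle-treated cultures provide the reference for the growth inhibition reported for compound-exposed, repair-deficient yeast.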
row,SMILES,growth inhibition
1,COC1C2C[C@@H](O)CCC2C(C(=O)OCCl)C[C@H]1O (stereo not given in full),-12.4% (inactive)
2,Oc1ccc2ccccc2c1C=NCCS,24.9% (inactive)
3,[N-]=[N+]=NC12CC3C4CC5CC3C(C1)C(C5)C4C2,10.3% (inactive)
4,O=C(Oc1ccc2ccccc2c1)c1ccccc1,28.4% (inactive)
5,CCOC(=O)CCC(C(=O)OCC)N1C(=O)c2ccccc2C1=O (stereo not given),1% (inactive)
6,CCO/N=C(/N)c1ncn(Cc2ccccc2)c1NCC(OCC)OCC,-26.4% (inactive)
7,Cc1cccc(F)c1C,24.9% (inactive)
8,CS/C(c1ccccc1)=[N+](\[O-])Cc1ccccc1,17.6% (inactive)
9,C=CC1(C)C(C)=C(C)C(C)=C1C,11.1% (inactive)
10,CC(=O)NC1c2ccccc2C(C)(C)C12CCC1(CC2)OCCO1 (stereo not given),-33.5% (inactive)
11,COc1ccc(/C=C2\N=C(SC)NC2=O)cc1,-8.35% (inactive)
12,CC(C)c1ccc(OC(=N)c2ccccc2)cc1,1.5% (inactive)
13,CCCCCCCCCCCCCCCCCC1(c2ccccc2)NC(=O)NC1=O (stereo not given),9.5% (inactive)
14,Cc1ccc(N(C)C)cc1,-25.3% (inactive)
15,CC(=O)Nc1ncc2ccccc2c1-c1ccc(NC(=O)CCCl)cc1,-0.65% (inactive)
16,CC(=O)Nc1ccc(N(C)C)c(C)c1,-6.65% (inactive)
17,O=S(CC(O)(c1ccccc1)c1ccccc1)c1ccccc1 (stereo not given),6.55% (inactive)
18,CCCC(=O)OC1C=C2N3C(=O)C4CC56C(=CC(OC(C)=O)C7OC75)N4C(=O)C3CC26C2OC12 (stereo not given),83.3% (active)
19,CC1(C)CCCC2(C)[C@@H]1CC[C@]13C[C@](C)(CC[C@@H]21)[C@@H]3CO (stereo not given in full),-17.8% (inactive)
20,CCc1nc(-c2ccccc2)nc2c1nc(-c1ccc(C)cc1)n2Nc1ccccc1,0.85% (inactive)

row,SMILES,growth inhibition
1,CN(C)CCCNc1ccc([N+](=O)[O-])c2nc3ccccc3c(N)c12,-2.1% (inactive)
2,CCCc1cc(C)cc(N=Cc2ccccc2)c1O,96.6% (active)
3,CC1(N)CCC(C(C)(C)N)CC1 (stereo not given),28.1% (inactive)
4,Cc1cc2c(cc1C)C(=O)c1ccccc1C2=O,-29.3% (inactive)
5,O=C1c2ccccc2CC12Cc1ccc3c(c1C2=O)CCCC3 (stereo not given),-11.2% (inactive)
6,CC1(C(=O)Sc2ccccc2)OC1(C)c1ccccc1 (stereo not given),-8.5% (inactive)
7,C=Cc1ccccc1N=NC(C(=O)OC)=P(c1ccccc1)(c1ccccc1)c1ccccc1,-24.2% (inactive)
8,COC1c2ccccc2CC1(C)C (stereo not given),13.8% (inactive)
9,Cc1ccc2ccc(-c3cc4ccccc4s3)nc2c1,-12.2% (inactive)
10,Cc1ccc(C(=O)N/N=C/c2c(O)ccc3ccccc23)cc1,-4.7% (inactive)
11,Cc1cccc(NC(=O)Nc2ccccc2)n1,4.65% (inactive)
12,Nc1nc2c(C(=O)c3ccco3)nnn2c2cccc(Cl)c12,10.7% (inactive)
13,CC(=O)[CH-]C(=O)c1ccccc1.CC(=O)[CH-]C(=O)c1ccccc1.CC[C@H](/C=C/C(C)[C@H]1CCC2[C@@H]3CC=C4C[C@@H]([O-])CC[C@]4(C)C3CC[C@@]21C)C(C)C.CC[O-].[Ti+4] (stereo not given in full),8% (inactive)
14,CC(=O)OCC1OC(N2C(=O)C(=O)c3cc(C)ccc32)C(OC(C)=O)C(OC(C)=O)C1OC(C)=O (stereo not given),59.8% (inactive)
15,C#Cc1cccc(N=Cc2cc(Br)cc(OC)c2O)c1,-23.4% (inactive)
16,CCn1c2ccccc2c2ccc(N=Cc3ccc4ccccc4c3)cc21,5.65% (inactive)
17,Cc1cccc(C)c1NN,23.2% (inactive)
18,Cc1ccc2c(c1)C(=Nc1ccc(Cl)cc1)C(=O)N2,-1.6% (inactive)
19,O=C(Nc1ccccc1)Oc1ccccc1C1CCCCC1,26.8% (inactive)
20,NC(CS(=O)Cc1ccccc1)C(=O)O (stereo not given),0.8% (inactive)

# Experiment: NCI Yeast Anticancer Drug Screen. Data for the mec2-1 strain (AID 157)
# Settings: S. cerevisiae mec2-1 strain, at 50.0 µM, hits give high values
# Summary of the method: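 Using mec2-1 yeast: add compound, measure growth, express inhibition versus vehicle-treated cultures.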
row,SMILES,growth inhibition
1,COC1C2C[C@@H](O)CCC2C(C(=O)OCCl)C[C@H]1O (stereo not given in full),-6.9% (inactive)
2,Oc1ccc2ccccc2c1C=NCCS,6.25% (inactive)
3,[N-]=[N+]=NC12CC3C4CC5CC3C(C1)C(C5)C4C2,0.6% (inactive)
4,O=C(Oc1ccc2ccccc2c1)c1ccccc1,4.4% (inactive)
5,CCOC(=O)CCC(C(=O)OCC)N1C(=O)c2ccccc2C1=O (stereo not given),6.75% (inactive)
6,CCO/N=C(/N)c1ncn(Cc2ccccc2)c1NCC(OCC)OCC,1.15% (inactive)
7,Cc1cccc(F)c1C,-14.5% (inactive)
8,CS/C(c1ccccc1)=[N+](\[O-])Cc1ccccc1,9% (inactive)
9,C=CC1(C)C(C)=C(C)C(C)=C1C,-4.2% (inactive)
10,CC(=O)NC1c2ccccc2C(C)(C)C12CCC1(CC2)OCCO1 (stereo not given),-17.1% (inactive)
11,COc1ccc(/C=C2\N=C(SC)NC2=O)cc1,0.2% (inactive)
12,CC(C)c1ccc(OC(=N)c2ccccc2)cc1,-7.35% (inactive)
13,CCCCCCCCCCCCCCCCCC1(c2ccccc2)NC(=O)NC1=O (stereo not given),10.3% (inactive)
14,Cc1ccc(N(C)C)cc1,-15.1% (inactive)
15,CC(=O)Nc1ncc2ccccc2c1-c1ccc(NC(=O)CCCl)cc1,19.4% (inactive)
16,CC(=O)Nc1ccc(N(C)C)c(C)c1,-7.55% (inactive)
17,O=S(CC(O)(c1ccccc1)c1ccccc1)c1ccccc1 (stereo not given),14.4% (inactive)
18,CCCC(=O)OC1C=C2N3C(=O)C4CC56C(=CC(OC(C)=O)C7OC75)N4C(=O)C3CC26C2OC12 (stereo not given),84.2% (active)
19,CC1(C)CCCC2(C)[C@@H]1CC[C@]13C[C@](C)(CC[C@@H]21)[C@@H]3CO (stereo not given in full),-2.9% (inactive)
20,CCc1nc(-c2ccccc2)nc2c1nc(-c1ccc(C)cc1)n2Nc1ccccc1,6.05% (inactive)

row,SMILES,growth inhibition
1,CN(C)CCCNc1ccc([N+](=O)[O-])c2nc3ccccc3c(N)c12,-64.7% (inactive)
2,CCCc1cc(C)cc(N=Cc2ccccc2)c1O,97.6% (active)
3,CC1(N)CCC(C(C)(C)N)CC1 (stereo not given),-8.75% (inactive)
4,Cc1cc2c(cc1C)C(=O)c1ccccc1C2=O,-36.1% (inactive)
5,O=C1c2ccccc2CC12Cc1ccc3c(c1C2=O)CCCC3 (stereo not given),-14.4% (inactive)
6,CC1(C(=O)Sc2ccccc2)OC1(C)c1ccccc1 (stereo not given),7.65% (inactive)
7,C=Cc1ccccc1N=NC(C(=O)OC)=P(c1ccccc1)(c1ccccc1)c1ccccc1,20.9% (inactive)
8,COC1c2ccccc2CC1(C)C (stereo not given),8.8% (inactive)
9,Cc1ccc2ccc(-c3cc4ccccc4s3)nc2c1,-9.75% (inactive)
10,Cc1ccc(C(=O)N/N=C/c2c(O)ccc3ccccc23)cc1,20.7% (inactive)
11,Cc1cccc(NC(=O)Nc2ccccc2)n1,0.9% (inactive)
12,Nc1nc2c(C(=O)c3ccco3)nnn2c2cccc(Cl)c12,-2.7% (inactive)
13,CC(=O)[CH-]C(=O)c1ccccc1.CC(=O)[CH-]C(=O)c1ccccc1.CC[C@H](/C=C/C(C)[C@H]1CCC2[C@@H]3CC=C4C[C@@H]([O-])CC[C@]4(C)C3CC[C@@]21C)C(C)C.CC[O-].[Ti+4] (stereo not given in full),-4.6% (inactive)
14,CC(=O)OCC1OC(N2C(=O)C(=O)c3cc(C)ccc32)C(OC(C)=O)C(OC(C)=O)C1OC(C)=O (stereo not given),10.2% (inactive)
15,C#Cc1cccc(N=Cc2cc(Br)cc(OC)c2O)c1,-6.7% (inactive)
16,CCn1c2ccccc2c2ccc(N=Cc3ccc4ccccc4c3)cc21,-2.3% (inactive)
17,Cc1cccc(C)c1NN,-4.15% (inactive)
18,Cc1ccc2c(c1)C(=Nc1ccc(Cl)cc1)C(=O)N2,1.7% (inactive)
19,O=C(Nc1ccccc1)Oc1ccccc1C1CCCCC1,2.4% (inactive)
20,NC(CS(=O)Cc1ccccc1)C(=O)O (stereo not given),-1.1% (inactive)
